Test [1] can be described thus: NS1 protein of Zika virus - qHTS assay to identify small molecule inhibitors in human HEK 293 cells (AID 1347053). Further: series mostly up to about 46 µM; nearly all actives have a fitted effect of over 55% in size. The procedure, abridged: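 Compound-treated (1 h pre-infection) HEK 293 cells infected with ZIKV MR766, MOI = 0.5; after 24 h at 37 C, NS1 read by TR-FRET; data normalized to uninfected and infected controls.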
On the technique in general: In qHTS, concentration-response curves come from the screen itself.

A short description of test [2]: qHTS of pediatric cancer cell lines to identify multiple opportunities for drug repurposing: Primary screen for TC32 cells (AID 1347089). Further: nearly all actives have a fitted effect of over 60% in size. In short, it runs like this: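 Luminescent ATP read-out (CellTiter-Glo) of metabolically active TC32 cells after 48 h exposure. Concentration-response curves came from 11-point (MIPE, 0.78 nM–46 µM) or 8-point (NPC, 0.59 nM–46 µM) primary titrations; follow-up used 11 points.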

The nature of test [3]: qHTS of pediatric cancer cell lines to identify multiple opportunities for drug repurposing: Primary screen for DAOY cells (AID 1347090). Further: series mostly up to about 46 µM; nearly all actives have a fitted effect of over 55% in size. The procedure, abridged:
(§1)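 Viability measured as metabolically active cells via CellTiter-Glo luminescence following 48 hours of compound exposure, 11-point dilutions in confirmatory testing. 500-1,000 cells/well plated 5 hours before dosing; controls were DMSO and 2.3 µM bortezomib.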

Test [4] in a line: qHTS of pediatric cancer cell lines to identify multiple opportunities for drug repurposing: Primary screen for SJ-GBM2 cells (AID 1347091). In short, it runs like this: as §1
Test [5] is described as follows: qHTS of pediatric cancer cell lines to identify multiple opportunities for drug repurposing: Primary screen for A673 cells (AID 1347092). Further: nearly all actives have a fitted effect of over 45% in size. Further: potency means the concentration at half of the fitted maximal effect. In short, it runs like this: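 Cell viability of A673 measured by CellTiter-Glo ATP luminescence after 48 hours compound exposure. Dilution series spanned 0.78 nM to 46 µM (MIPE, 11-point) or 0.59 nM to 46 µM (NPC, 8-point); bortezomib 2.3 uM positive control.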

Structures are written as SMILES. Records with an inconclusive call do not appear. A number with no mark means an inactive call. Active and inactive are the calls of the source. The call rests on the fitted dose curve; in most records, active means well fitted curve in the direction sought with a large enough effect; inconclusive means small, poorly fitted or top-dose-only effect, or another doubt; inactive means no such curve, though single readings can be large; an effect the other way counts as inactive or inconclusive.

Take `O=c1[nH]c(=O)n([C@H]2O[C@H](CO)[C@@H](O)[C@@H]2O)cc1/C=C\Br`: the Potency entry in test [1], in test [2], in test [3], in test [4] and in test [5] was “inactive” in each case.
As to `CO[C@]1(NC(=O)CSC(F)F)C(=O)N2C(C(=O)O)=C(CSc3nnnn3CCO)CO[C@H]21`, the Potency entry in test [1], in test [2], in test [3], in test [4] and in test [5] was “inactive” each time.
Turning to `O=C1CC[C@H](C(=O)N2CCCCC2)N1`, the Potency result in test [1], in test [2], in test [3], in test [4] and in test [5] was “inactive” each time.
Take `COc1cc2c(cc1OC)CN(C(=O)[C@H](C)N[C@@H](CCc1ccccc1)C(=O)O)[C@H](C(=O)O)C2`: the Potency entry in test [1], in test [2], in test [3] and in test [5] was “inactive” each time.
Consider `Nc1c(I)cc(I)c(C(=O)N(CCC(=O)O)c2ccccc2)c1I`, for which the Potency entry in test [1], in test [2], in test [3], in test [4] and in test [5] was “inactive” throughout.
Consider `N=C(N)c1ccc(OCCCOc2ccc(C(=N)N)cc2)cc1`, for which the Potency result in test [1], in test [2], in test [3], in test [4] and in test [5] was “inactive” each time.
With `COC(=O)C1=C(C)NC(COC(N)=O)=C(C(=O)OC(C)C)C1c1cccc(Cl)c1Cl` (stereo not given), the Potency entry in test [1], in test [2], in test [3], in test [4] and in test [5] was “inactive” each time.
With `C/C(=N/NC(=O)c1ccncc1)C(=O)O`, the Potency result in test [1], in test [2], in test [3], in test [4] and in test [5] was “inactive” in each case.
On to `CCCCC(CC)COC(=O)c1ccccc1C(=O)O` (stereo not given), for which the Potency entry in test [1], in test [2], in test [3], in test [4] and in test [5] was “inactive” throughout.
For the compound `CC(C)(c1ccc(O)cc1)c1ccc(O)cc1`, the Potency result in test [1], in test [2], in test [3], in test [4] and in test [5] was “inactive” in each case.
As to `N#CC1(c2ccc(F)cc2)CCC(=O)CC1`, the Potency result in test [1], in test [2], in test [3], in test [4] and in test [5] was “inactive” in each case.
`CCCc1ccc(OCC(=O)N2CCN(C(=O)COc3ccc(CCC)cc3OC)CC2)c(OC)c1`: the Potency result in test [1], in test [2], in test [3] and in test [5] was “inactive” throughout.
Turning to `Cc1ccc(-c2ccccc2C#N)cc1`, the Potency result in test [1], in test [2], in test [3], in test [4] and in test [5] was “inactive” throughout.
For `CN(C)CCOC(c1ccccc1)c1ccc(Br)cc1` (stereo not given), the Potency entry in test [1], in test [2], in test [3], in test [4] and in test [5] was “inactive” throughout.
As to `C[C@H](N)C(=O)N[C@@H](C)C(=O)NC1[C@H]2CN(c3nc4c(cc3F)c(=O)c(C(=O)O)cn4-c3ccc(F)cc3F)C[C@@H]12` (stereo not given in full), the Potency entry in test [1], in test [2] and in test [4] was “inactive” each time.
For the compound `CCCC(=O)OCOC(=O)C1=C(C)NC(C)=C(C(=O)OC)C1c1cccc(Cl)c1Cl` (stereo not given), the Potency result in test [1], in test [2] and in test [4] was “inactive” each time.
Take `CC(C)(C)c1cc(C=O)cc(C(C)(C)C)c1O`: the Potency result in test [1], in test [2] and in test [4] was “inactive” each time.
Regarding `CN1Cc2cc(C(=O)N3CCC(C4CCNCC4)CC3)ccc2N[C@@H](CC(=O)O)C1=O`, the Potency result in test [1], in test [2], in test [3], in test [4] and in test [5] was “inactive” in each case.
For `COCCc1ccccn1`, the Potency entry in test [1], in test [2], in test [3], in test [4] and in test [5] was “inactive” in each case.
`O=C1CC(c2ccc(Cl)cc2)CC(=O)N1`: the Potency result in test [1], in test [2], in test [3], in test [4] and in test [5] was “inactive” each time.
For the compound `CC(C)NCCCC1(C(N)=O)c2ccccc2-c2ccccc21`, the Potency entry in test [1], in test [3], in test [4] and in test [5] was “inactive” each time.
On to `COc1cc(OC)nc(O[C@H](C(=O)O)C(OC)(c2ccccc2)c2ccccc2)n1`, for which the Potency result in test [1], in test [2], in test [4] and in test [5] was “inactive” in each case.
For `CCCCOCCOC(=O)c1cccnc1`, the Potency result in test [1], in test [2], in test [4] and in test [5] was “inactive” throughout.
For the compound `NC(=O)NS(=O)(=O)c1ccc(Cl)cc1`, the Potency result in test [1], in test [2], in test [4] and in test [5] was “inactive” each time.
In the case of `CCOC(=O)C(=O)CCc1ccccc1`, the Potency entry in test [1], in test [3], in test [4] and in test [5] was “inactive” in each case.
For `Nc1cccc2c(N)cccc12`, the Potency entry in test [1], in test [3] and in test [4] was “inactive” each time. Moreover, the Potency in test [5] is 24.3 µM (active).
`CCCCN(CCCC)C(C(N)=O)c1ccc(OC)cc1` (stereo not given): the Potency entry in test [1], in test [2], in test [4] and in test [5] was “inactive” each time.
In the case of `COc1ccc2cc(C=O)ccc2c1`, the Potency result in test [1], in test [2], in test [4] and in test [5] was “inactive” in each case.
For `C=CCNc1nc(NCC=C)nc(N2CCN(C(c3ccc(F)cc3)c3ccc(F)cc3)CC2)n1`, the Potency entry in test [1], in test [2] and in test [4] was “inactive” throughout.
As to `C/C(=N\O)[C@@H](C)NCC(C)(C)CN[C@H](C)/C(C)=N/O`, the Potency entry in test [1], in test [3], in test [4] and in test [5] was “inactive” each time.
Take `Nc1nc2ccccc2n1Cc1ccc(F)cc1`: the Potency result in test [1], in test [3] and in test [4] was “inactive” each time.
Consider `C=C(C)C(=O)OCC(O)CO` (stereo not given), for which the Potency result in test [1], in test [2], in test [4] and in test [5] was “inactive” in each case.
Take `O=C1Cc2cc(Cl)ccc2N1`: the Potency entry in test [1], in test [2] and in test [4] was “inactive” throughout.
In the case of `O=C(O)Cn1cnnn1`, the Potency result in test [1], in test [2], in test [4] and in test [5] was “inactive” in each case.

Values taken from PubChem BioAssay (NCATS).
